Consider 98 compounds from PubChem BioAssay AID463173 (ICCB-Longwood Screening Facility, Harvard Medical School, 2010).

The campaign covered roughly 52,000 compounds. About 4,300 (8.3%) were called active. Rule as the data show it: active = survival mostly below about 52% (no sharp cut-off); inactive = mostly above about 56%. The sample as a whole holds a higher share of actives than the screen did.

The assay has as its system DeltatarO mutant. In words: growth inhibition of S. aureus wild type versus tarO mutant, primary screen, teichoic acid synthesis inhibitors, RN4220, OD600 (AID 463173). As to conditions: OD600, 18 h, hits give low values, screened at 18.75 µg/mL (by protocol).
As to `CCCCc1ccc(NC(=O)C2(C)Cc3ccccc3C(=O)O2)cc1` (stereo not drawn), the survival was 75% (inactive).
The result for `COc1ccc(N(CC(=O)N2CCN(c3ccc(F)cc3)CC2)S(=O)(=O)c2c(C)n[nH]c2C)cc1` reads 70% (inactive); that for `CCc1nn(CCCC(=O)NCc2ccc(OC(C)C)cc2)c(=O)c2cc3occc3n12`, 77% (inactive); that for `COc1ccccc1/C=C/C(=O)N1CCC(C(N)=O)CC1`, 99% (inactive).
For the compound `Cc1nn(C(=O)c2ccccc2)c(C)c1Sc1ccc(Cl)cc1`, the survival was 10% (active).
`COC(=O)c1c(N)n(-c2ccc(OC)c(Cl)c2)c2nc3ccccc3nc12`: the survival is 93% (inactive).
In the case of `O=C(Nc1ccc(OC(F)(F)F)cc1)C1CCCN(S(=O)(=O)c2cccc3nonc23)C1` (stereo not drawn), the survival is 96% (inactive).
For the compound `COc1ccc(CNC(=O)c2ccc3c(Cl)c4c(nc3c2)CCCC4)c(OC)c1`, the survival was 92% (inactive).
The result for `Cc1ccc(NC(=O)C(=O)NCC(c2ccc3c(c2)OCO3)N2CCN(C)CC2)cc1C` (stereo not drawn) reads 68% (inactive); that for `COc1cccc(C(=O)Nc2ccc3nc(SCC(=O)N4CCc5ccccc54)sc3c2)c1`, 59% (inactive).
`CCC1CCCCN1C(=O)Cn1c(=O)n(CC2CCC(C(=O)NC)CC2)c(=O)c2sccc21` (stereo not drawn): the survival was 102% (inactive).
For the compound `CCOC(=O)c1ccccc1NC(=O)c1sc2ncn(CC)c(=O)c2c1C`, the survival was 68% (inactive).
The result for `CCc1ccc(N(CC)C(=O)c2ccc3c(=O)n4c(nc3c2)CCCCC4)cc1` reads 86% (inactive); that for `Cc1ccccc1NC(=O)Nc1nnc(N(C)Cc2ccccc2)s1`, 85% (inactive); that for `Clc1ccc2c(c1)NC(c1ccncc1)=NC(c1cccs1)=N2`, 76% (inactive).
The result for `Cc1ccc2c(c1)C(c1ccccc1)N(C(=O)Cc1ccc(F)cc1)CC(=O)N2` (stereo not drawn) reads 55% (inactive); that for `COc1ccc(-c2nsc(NC(=O)COc3ccccc3OC)n2)cc1`, 61% (inactive); that for `CC(=O)Nc1cc(-c2ccc(Cl)cc2)[nH]n1`, 106% (inactive).
As to `Cc1cccc(C)c1NC(=O)c1oc2ccc3c(c2c1C)C(=O)CC(C)(C)O3`, the survival was 42% (active).
The result for `CCCSCCCNC(=O)CN1C(=O)CCn2nc(-c3cn(C)c4ccccc34)cc21` reads 77% (inactive); that for `Cc1ccc(CN2C(=O)C(=O)c3cc(Br)cc(C)c32)cc1`, 31% (active).
As to `CN(C)c1ccc(CNS(=O)(=O)c2ccc3[nH]c4c(c3c2)CCCCC4)cc1`, the survival was 84% (inactive).
Turning to `COc1ccccc1CC(=O)Nc1ccc2nc(Nc3cccc(Cl)c3)cc(C)c2c1`, the survival is 144% (inactive).
The result for `CCOC(=O)Cn1c(=N)n(Cc2ccc(C(C)(C)C)cc2)c2ccccc21` reads 103% (inactive); that for `CCOc1ccc(CC(=O)Nc2c(C(=O)c3ccc(F)cc3)oc3ccccc23)cc1OCC`, 42% (active); that for `Cc1ccc(NC(=O)Cn2c(=O)n(CCCCCC(=O)NCc3ccc(F)cc3)c(=O)c3sccc32)c(C)c1`, 66% (inactive).
As to `CC(=O)N1c2ccc(S(=O)(=O)NCC3CCC(C(=O)Nc4ccccc4C)CC3)cc2CC1C` (stereo not drawn), the survival was 104% (inactive).
`CC(=O)Nc1ccc(NS(=O)(=O)c2c(C(=O)N3CCC(C)CC3)c(C)n(C)c2C)cc1`: the survival was 20% (active).
The result for `CCN(CC)c1ccc(NC(=O)c2cc(C)nc3c2c(C)nn3-c2cccc(F)c2)c(C)c1` reads 100% (inactive); that for `CCN(C(=O)C1CCCN(c2ncnc3c2nc2n3CCCCC2)C1)c1cccc(C)c1` (stereo not drawn), 75% (inactive).
The result for `O=C(Cn1cc(C(=O)c2cccs2)c2ccccc21)Nc1ccc(Br)cc1` reads 127% (inactive); that for `CCCCOC(=O)c1c(C)oc2ccc(NS(=O)(=O)c3ccc(F)cc3C)cc12`, 10% (active); that for `CCCCN(CCCC)CCNC(=O)Cn1nc(CC)n2c(cc3sc(C)cc32)c1=O`, 85% (inactive).
The result for `CCOc1ccccc1NC(=O)COC(=O)CC(C)(C)CC1=NS(=O)(=O)c2ccccc2N1` reads 79% (inactive); that for `Cc1ccccc1OC(=O)c1cc(-c2ccc3c(c2)OCCO3)on1`, -1% (active); that for `CCOc1ccc(C=Nc2ccc3c(c2)ncn3C)cc1`, 96% (inactive).
Turning to `CCc1ccc(-n2c(=O)c3c4c(sc3n(CC(=O)N3CCC(C)CC3)c2=O)CCC4)cc1`, the survival was 83% (inactive).
The result for `CC(=O)c1ccc(NC(=O)CSc2ccc(-c3cccs3)nn2)cc1` reads 126% (inactive); that for `CCc1nnc(SCc2nc(-c3ccc(OC)c(OC)c3)oc2C)c2cc3sc(C)cc3n12`, 69% (inactive).
For `COc1ccc(C2C=C(c3ccc(Br)cc3)Nc3nnnn32)c(OC)c1` (stereo not drawn), the survival is 84% (inactive).
The result for `O=C(NCc1ccc(F)cc1)c1cc(-c2ccc(Cl)cc2)n[nH]1` reads 85% (inactive).
The result for `CC(C)(C)C(=O)Nc1c(C(=O)N2CCN(c3ccc(F)cc3)CC2)oc2ccccc12` reads 80% (inactive).
The result for `COc1cccc(-c2[nH]c3c(c2-c2c(-n4cccc4)n(C)c(=O)[nH]c2=O)c(=O)[nH]c(=O)n3C)c1` reads 63% (active).
For the compound `CCOc1ccccc1N(C)C(=O)c1cc2c(s1)-c1ccccc1OC2`, the survival was -2% (active).
The result for `Cn1cc(S(=O)(=O)N2CCCCCC2)cc1C(=O)Nc1ccccc1F` reads 88% (inactive).
For `CCOC(=O)c1ccccc1NC(=O)c1sc2nc3n(c(=O)c2c1C)CCCCC3`, the survival was 37% (active).
`COc1ccc(C(=O)c2oc3ccccc3c2NC(=O)c2cc(=O)c3ccc(C)cc3o2)cc1Cl`: the survival was 44% (active).
The result for `COc1ccc(NC(=O)c2ccc3oc(=O)c(S(=O)(=O)c4ccc(C)cc4)cc3c2)cc1OC` reads 90% (inactive).
The result for `Cc1ccc(OCCn2cc(C(=O)C3CCCCC3)c3ccccc32)cc1` reads 3% (active); that for `O=C(Nc1ccc(S(=O)(=O)N2CCC(c3nc4ccccc4s3)CC2)cc1)c1ccccc1`, 104% (inactive); that for `COC(=O)c1cc(C)nc2c1c(=O)nc(SCc1cccc(C)c1)n2C1CC1`, 78% (inactive).
Turning to `CCOC(=O)C1CCN(C(c2cc3ccc(OC)cc3n3nnnc23)c2nnnn2C2CCCC2)CC1` (stereo not drawn), the survival was 101% (inactive).
The result for `N#Cc1c(/N=C/c2cccnc2)sc2c1CCC2` reads 100% (inactive); that for `COc1ccc(Cn2c(=O)sc3ccccc32)cc1`, 74% (inactive).
In the case of `CC(C)(C)OC(=O)N1CCC(c2c(C(=O)NCc3cccs3)cnn2-c2cccc(F)c2)CC1`, the survival is -5% (active).
With `CSc1ccc(-c2ccc3c(c2)OCCO3)nn1`, the survival was 91% (inactive).
With `Cc1ccc(Cn2c(CCCNC(=O)c3ccco3)nc3ccccc32)cc1`, the survival was 77% (inactive).
The result for `CCn1c(C(=O)NCc2ccccc2Cl)cc2sc(Cl)cc21` reads 63% (inactive).
The result for `C=CCn1c(O)c(CN2CCOCC2)c(C)c(C#N)c1=O` reads 89% (inactive); that for `COc1cc(NC(=O)Cn2cnc3c2c(=O)n(C)c(=O)n3C)c(OC)cc1Cl`, 65% (inactive); that for `CN(C)c1ccc(CNC(=O)CCCN2C(=O)CCn3nc(-c4cccn4C)cc32)cc1`, 73% (inactive).
The result for `Cc1ccc(S(=O)(=O)N2CC=C(c3c(C)n(CC(=O)N4CCCC4)c4ccccc34)CC2)cc1C` reads 72% (inactive).
`CCOC(=O)CC(NC(=O)CCc1c(C)nc2cc(-c3ccccc3)nn2c1C)c1ccc(C)cc1` (stereo not drawn): the survival is 109% (inactive).
The result for `COc1cc(C2c3c(-c4ccccc4O)n[nH]c3C(=O)N2CCO)ccc1OCC(C)C` (stereo not drawn) reads 99% (inactive).
The result for `Cc1ccc(Cn2c(=O)c3ccccc3n3c(-c4ccccc4)nnc23)cc1` reads 86% (inactive); that for `CCn1c(SCC(=O)Nc2cc(Cl)ccc2OC)nc2c([nH]c3ccccc32)c1=O`, 101% (inactive).
The result for `CCC(Cn1nnc2ccccc2c1=O)NC(=O)Nc1ccc(C)cc1` (stereo not drawn) reads 55% (inactive); that for `CCN(CC)CCNC(=O)c1nn(C)c2c1CS(=O)(=O)c1ccccc1-2`, 59% (inactive); that for `CCOC(=O)c1ccc(CN(Cc2ccccc2)S(=O)(=O)c2ccc(Cl)cc2)cc1`, 32% (active).
Consider `Cc1ccc(S(=O)(=O)c2nc(-c3ccccc3)oc2SCC(=O)NC2CCCCC2)cc1`, for which the survival is 166% (inactive).
For `COc1ccccc1CNC(=O)c1cnc2sc(N3CCCCC3)nn2c1=O`, the survival was 66% (inactive).
The result for `CCCN1C(=O)C2(c3ccccc31)c1c(oc3cc(C)c(C)cc3c1=O)C(=O)N2CCCOC` (stereo not drawn) reads 55% (active); that for `COc1ccc(NC(=O)Cn2c(=O)n(-c3cc(C)cc(C)c3)c(=O)c3oc4ccccc4c32)cc1OC`, 68% (inactive).
For the compound `CCOC(=O)c1ccc(NC(=O)CCc2c(C)nc3c(c(C)nn3C)c2C)cc1`, the survival was 93% (inactive).
The result for `CCOc1ccc(/C=C/c2nc(C#N)c(NCc3ccc(OC)cc3)o2)cc1` reads 68% (inactive); that for `CCOC(=O)CSc1nc2sc3c(c2c(=O)n1-c1ccc(OC)cc1)CC(C(C)C)OC3` (stereo not drawn), 73% (inactive); that for `Cc1ccc(NC(=O)Cn2cc(S(=O)(=O)c3ccc(C)cc3)c(=O)c3cc4c(cc32)OCO4)cc1`, 58% (inactive).
The result for `Cc1cc(C)c2c(-n3cccc3)c(C(=O)NCCCN3CCCCC3C)sc2n1` (stereo not drawn) reads 93% (inactive).
In the case of `Cc1ccc2[nH]cc(C(c3ccccc3)c3cccs3)c2c1` (stereo not drawn), the survival was 12% (active).
`O=C(NC1CCCC1)c1ccc2c(c1)N(Cc1ccccc1)C(=O)c1ccccc1S2`: the survival was 105% (inactive).
With `O=c1[nH]c(SCc2c(F)cccc2Cl)nc2c1CCC2`, the survival was 74% (inactive).
The result for `Cc1cccc(C)c1OCCCCn1c(C2CC(=O)N(c3ccc(F)cc3)C2)nc2ccccc21` (stereo not drawn) reads 77% (inactive); that for `COc1ccc(CNC(=O)CN2CCSc3ccccc32)c(OC)c1`, 120% (inactive); that for `COc1ccccc1CNC(=O)CSCc1nc(-c2ccc(OC)c(OC)c2)oc1C`, 71% (inactive).
The result for `CCc1cccc(NC(=O)C(Cc2ccccc2)NS(=O)(=O)c2cccs2)c1` (stereo not drawn) reads 44% (active); that for `Cc1cc(N2CCC(C)CC2)nc2ccc(NC(=O)Cc3ccccc3Br)cc12`, 46% (active); that for `O=C1CS(=O)(=O)C2(C(=O)N(Cc3ccc(F)cc3)c3ccccc32)N1c1cccc(C(F)(F)F)c1` (stereo not drawn), 124% (inactive).
The result for `O=C(Cn1nc(-c2ccccc2)c2cnc3ccccc3c21)Nc1ccccc1` reads 76% (inactive); that for `Cc1ccc(OCC(=O)Nc2nonc2-c2ccc(Br)cc2)cc1`, 75% (inactive); that for `COc1cccc(N2C(=O)N(CC(=O)NCc3cccc(OC)c3OC)c3ccccc3S2(=O)=O)c1`, 95% (inactive).
With `COc1ccccc1NC(=O)c1cc(S(=O)(=O)N2CCc3ccccc32)ccc1F`, the survival is 81% (inactive).
The result for `Fc1cccc(-c2nnn3c2nc(NC2CCCCC2)c2ccccc23)c1` reads 59% (inactive); that for `CCc1ccc(S(=O)(=O)NCc2ccc3c(c2)CCN3C(=O)c2ccc(C)cc2)cc1`, 71% (inactive); that for `Cc1cc(=O)n(CC(=O)NC(C)c2ccccc2)c2c1c(C)nn2C` (stereo not drawn), 66% (inactive).
Regarding `Cc1ccc2c(=O)cc(C(=O)Nc3ccc(S(=O)(=O)Nc4nc(C)cc(C)n4)cc3)oc2c1`, the survival is 78% (inactive).
The result for `Cc1cc(C)cc(OC(C)C(=O)Nc2nonc2-c2ccc(Br)cc2)c1` (stereo not drawn) reads 14% (active).
Turning to `Nc1cc(=O)nc(SCC(=O)Nc2ccc(F)cc2)n1-c1cccc(Cl)c1`, the survival was 145% (inactive).
As to `CCOc1ccc(CNC(=O)c2cccc(NC(=O)N3CCSc4ncccc43)c2)cc1OC`, the survival was 92% (inactive).
